Measurements as given in the supplement of paper PMC11417369.
Whole data set: some 25,000 sequences, median “ln(normalized median fluorescence intensity)” near 9.3, cut for the highest 2% near 10. This is one part of a sample in which the highest values are shown more often than they occur.

tested on: PF3D7_0420300 AP2 domain 1 (GST-tagged); experiment: gcPBM binding intensity (ln(normalized median fluorescence intensity)); higher = stronger DNA binding
Procedure, shortened: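 Each value is the highest Masliner-normalised natural-log median intensity across replicate spots of either orientation of a probe. The probes were primer-extended double-stranded 36-bp intergenic genomic sequences on an Agilent 4 × 180k array, alongside negative controls, exposed for 1 h to GST-tagged P. falciparum DNA-binding domains expressed in E. coli. Bound protein was picked up with Alexa488 anti-GST antibody and scanned at 488 nm.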

| Sequence | gcPBM binding intensity (ln) |
| --- | --- |
| TAAATATATAAATACACACACACCAAAGCAATAGAT [CACACA_site5605] | 10.2 |
| ATTAATTATATATATACACACACATACACCCAAATA [CACACA_site9126] | 10 |
| TACACTTTTTATGAAGTGCATGTATAGCTCTTAAAA [GTGCAC_site9595] | 8.78 |
| TACACAAGCGGACACACACACATATATATATATATA [CACACA_site4832] | 9.81 |
| CAAAAACATACCTACACACACAATATGTATAAATAA [CACACA_site7617] | 10 |
| CGCATACACCAACACACACACACATATATATATATA [CACACA_site635] | 10.2 |
| TATAAATATTTATACACACACATATATTTATATATC [CACACA_site6366] | 9.82 |
| AAATTTGGCAGACACACACACACACGCACACGCACA [CACACA_site6423] | 10.3 |
| TATATATATAAATACACACACACACCCCAAAGCGTA [CACACA_site4211] | 10.1 |
| AATACATACGGACACACACACACATATATATATATA [CACACA_site5884] | 10.2 |
| TATGATTTTTATATATGTACGTATGGTGTTTTACAA [XGTACX_site6100] | 9.21 |
| TATAGAAGCGTTCACACACACACATACATACCCATA [CACACA_site4915] | 10.3 |
| ATATAACTCAAGGGCACACATATACCTTTCCTTTTT [CACACA_site4390] | 9.5 |
| AACAAACACAGACACACACACACACTAATATGATTA [CACACA_site8770] | 10.2 |
| TAATTTTTTTAAGAGAGTACATGACTCAACAGTTTA [XGTACX_site3103] | 8.76 |
| TATATATATATACCAACACACATACATATATATATA [CACACA_site8530] | 9.68 |

| Sequence | gcPBM binding intensity (ln) |
| --- | --- |
| AATACTTACCAAAATACACACACACCCAAAATATAT [CACACA_site8559] | 10.1 |
| ATACTAACATTTTTTTGTACATATAACTATAAAATA [XGTACX_site1033] | 9.16 |
| ATTTATATATATCATACACACTAATATGTATATTAT [CACACA_site5816] | 9.42 |
| ATTATATATATTTATGCACACAAAATATATTATATA [CACACA_site9244] | 9.29 |
| ATTAAATAAAAAAACACACACATATATACATATATA [CACACA_site3445] | 9.89 |
| AAAAAAAAAAGACACACACACACACGGAGATATATA [CACACA_site6216] | 10.3 |
| CAGTAGTATATACTATGTACATATTTATATTATATT [XGTACX_site4964] | 9.22 |
| TTTATAAAAATATACACACATACAAATATGCATATA [CACACA_site712] | 9.44 |
| TATAACATATGACACACACACATACATACACAAAAA [CACACA_site6935] | 10.2 |
| CTATTTCATGGACACACACACACAAACAAACATATA [CACACA_site4696] | 10.2 |
| ACATTTATATATAATTGTACCCTACATTCTCTTTTT [XGTACX_site189] | 9.5 |
| TAAAAAAGTTATATTACACACTTTATTGGTTAACTT [CACACA_site653] | 9.35 |
| CACAGACACGGACACACACACATATATAATATATAT [CACACA_site4495] | 9.98 |
| AAAAACAACACAGATAAATTAACACACACACACATA [XGTACX_negctrl_site588] | 10.2 |
| ATTTATGAAAAATGTACACACATCAAATGCTTATAT [CACACA_site4068] | 9.42 |
| TATTTTTATATAATGTGTACTTATACCTTATTTTTT [XGTACX_site1658] | 9.3 |
